PubChem BioAssay AID1159580 (chemical genetic matrix, 2015)
The campaign covered roughly 5,500 compounds. About 2,000 (36%) were called active. Another 18% or so got no clear call; they are omitted. Cut-off read from the data, not from the text of the source: active = normalized growth mostly below about 0.91 (no sharp cut-off); inconclusive = no clear call, values can overlap the other calls; inactive = mostly above about 0.92. The list shows a part of the results.

Experiment: chemical genetic growth profiling, strain panel (AID 1159580);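 note: tested at 20 µM; growth read once vehicle control cultures reached saturation at 30 °C; 1 = growth at the plate median or of vehicle wells; lower values mean less growth of the strain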
Conditions: growth OD
[1] = S. cerevisiae deletion strains, locus YDL101C, strain DUN1, active compounds read low
[2] = S. cerevisiae deletion strains, locus YHR030C, strain SLT2, active compounds read low

Measured: normalized growth

Oc1c(Cl)cc(Cl)cc1C=Nc1nc(-c2ccc3ccccc3c2)cs1
active: S. cerevisiae deletion strains, locus YER123W, strain YCK3, active compounds read low 0.59 | S. cerevisiae deletion strains, locus YGR092W, strain DBF2, active compounds read low 0.342 | [2] 0.486 | S. cerevisiae deletion strains, locus YJL157C, strain FAR1, active compounds read low 0.685 | S. cerevisiae deletion strains, locus YLR113W, strain HOG1, active compounds read low 0.62 | S. cerevisiae deletion strains, locus YLR133W, strain CKI1, active compounds read low 0.701 | S. cerevisiae deletion strains, locus YLR403W, strain SFP1, active compounds read low 0.639 | S. cerevisiae deletion strains, locus YML070W, strain DAK1, active compounds read low 0.651 | S. cerevisiae deletion strains, locus YMR205C, strain PFK2 (second series), active compounds read low 0.741 | S. cerevisiae deletion strains, locus YNL020C, strain ARK1, active compounds read low 0.684 | S. cerevisiae deletion strains, locus YOL136C, strain PFK27, active compounds read low 0.537 | S. cerevisiae deletion strains, locus YOR061W, strain CKA2, active compounds read low 0.58 | S. cerevisiae deletion strains, locus YPL256C, strain CLN2, active compounds read low 0.558
inactive: S. cerevisiae deletion strains, locus YAR019C, strain CDC15, active compounds read low 0.958 | S. cerevisiae deletion strains, locus YBL105C, strain PKC1, active compounds read low 0.966 | S. cerevisiae deletion strains, locus YBR135W, strain CKS1, active compounds read low 0.947 | S. cerevisiae deletion strains, locus YBR136W, strain MEC1, active compounds read low 0.957 | S. cerevisiae deletion strains, locus YBR160W, strain CDC28, active compounds read low 0.96 | S. cerevisiae deletion strains, locus YDL017W, strain CDC7, active compounds read low 0.958 | S. cerevisiae deletion strains, locus YDL028C, strain MPS1, active compounds read low 0.958 | [1] 0.962 | S. cerevisiae deletion strains, locus YDL108W, strain KIN28, active compounds read low 0.959 | S. cerevisiae deletion strains, locus YDL132W, strain cdc53, active compounds read low 0.971 | S. cerevisiae deletion strains, locus YDL214C, strain PRR2, active compounds read low 0.793 | S. cerevisiae deletion strains, locus YDR052C, strain DBF4, active compounds read low 0.969 | S. cerevisiae deletion strains, locus YDR054C, strain cdc34, active compounds read low 0.957 | S. cerevisiae deletion strains, locus YDR226W, strain ADK1, active compounds read low 0.966 | S. cerevisiae deletion strains, locus YDR477W, strain SNF1, active compounds read low 0.802 | S. cerevisiae deletion strains, locus YER133W, strain GLC7, active compounds read low 0.791 | S. cerevisiae deletion strains, locus YFL009W, strain cdc4, active compounds read low 0.956 | S. cerevisiae deletion strains, locus YFL029C, strain CAK1, active compounds read low 0.963 | S. cerevisiae deletion strains, locus YFR003C, strain YPI1, active compounds read low 0.961 | S. cerevisiae deletion strains, locus YFR019W, strain FAB1, active compounds read low 0.78 | S. cerevisiae deletion strains, locus YFR028C, strain CDC14, active compounds read low 0.966 | S. cerevisiae deletion strains, locus YGR040W, strain KSS1, active compounds read low 0.833 | S. cerevisiae deletion strains, locus YGR052W, strain FMP48, active compounds read low 0.827 | S. cerevisiae deletion strains, locus YHR079C, strain IRE1, active compounds read low 0.557 | S. cerevisiae deletion strains, locus YHR082C, strain KSP1, active compounds read low 0.814 | S. cerevisiae deletion strains, locus YHR205W, strain SCH9, active compounds read low 0.737 | S. cerevisiae deletion strains, locus YIL147C, strain SLN1, active compounds read low 0.952 | S. cerevisiae deletion strains, locus YJL095W, strain BCK1, active compounds read low 0.51 | S. cerevisiae deletion strains, locus YJL128C, strain PBS2, active compounds read low 0.971 | S. cerevisiae deletion strains, locus YJR016C, strain ILV3, active compounds read low 0.962 | S. cerevisiae deletion strains, locus YJR066W, strain TOR1 (second series), active compounds read low 0.86 | S. cerevisiae deletion strains, locus YJR066W, strain TOR1, active compounds read low 0.626 | S. cerevisiae deletion strains, locus YKL048C, strain ELM1, active compounds read low 0.871 | S. cerevisiae deletion strains, locus YKL067W, strain YNK1, active compounds read low 0.787 | S. cerevisiae deletion strains, locus YKL101W, strain HSL1, active compounds read low 0.854 | S. cerevisiae deletion strains, locus YKL193C, strain SDS22, active compounds read low 0.953 | S. cerevisiae deletion strains, locus YKL203C, strain TOR2, active compounds read low 0.824 | S. cerevisiae deletion strains, locus YMR001C, strain CDC5, active compounds read low 0.957 | S. cerevisiae deletion strains, locus YMR277W, strain FCP1, active compounds read low 0.958 | S. cerevisiae deletion strains, locus YNL006W, strain LST8, active compounds read low 0.96 | S. cerevisiae deletion strains, locus YNL161W, strain CBK1, active compounds read low 0.965 | S. cerevisiae deletion strains, locus YNL183C, strain NPR1, active compounds read low 0.72 | S. cerevisiae deletion strains, locus YNL207W, strain RIO2, active compounds read low 0.959 | S. cerevisiae deletion strains, locus YNL222W, strain SSU72, active compounds read low 0.961 | S. cerevisiae deletion strains, locus YNL307C, strain MCK1 (second series), active compounds read low 0.757 | S. cerevisiae deletion strains, locus YOL078W, strain AVO1, active compounds read low 0.957 | S. cerevisiae deletion strains, locus YOR119C, strain RIO1, active compounds read low 0.855 | S. cerevisiae deletion strains, locus YOR231W, strain MKK1, active compounds read low 0.623 | S. cerevisiae deletion strains, locus YOR329C, strain SCD5, active compounds read low 0.963 | S. cerevisiae deletion strains, locus YPL031C, strain PHO85, active compounds read low 0.809 | S. cerevisiae deletion strains, locus YPL153C, strain RAD53, active compounds read low 0.768 | S. cerevisiae deletion strains, locus YPL204W, strain HRR25, active compounds read low 0.766 | S. cerevisiae deletion strains, locus YPL209C, strain IPL1, active compounds read low 0.954 | S. cerevisiae deletion strains, locus YPR025C, strain CCL1, active compounds read low 0.962 | S. cerevisiae deletion strains, locus YPR106W, strain ISR1, active compounds read low 0.973 | S. cerevisiae deletion strains, locus YPR111W, strain DBF20, active compounds read low 0.949 | S. cerevisiae deletion strains, strain NNK1, active compounds read low 0.964 | S. cerevisiae deletion strains, strain TSCII, active compounds read low 0.953

Cc1onc(-c2c(Cl)cccc2Cl)c1-c1nc(-c2ccc3c(c2)OCCO3)cs1
inactive: S. cerevisiae deletion strains, locus YAL013W, strain DEP1, active compounds read low 1.01 | S. cerevisiae deletion strains, locus YBR229C, strain ROT2, active compounds read low 1.01 | S. cerevisiae deletion strains, locus YCL061C, strain MRC1, active compounds read low 1 | [1] 1.01 | S. cerevisiae deletion strains, locus YDR150W, strain NUM1, active compounds read low 1.03 | S. cerevisiae deletion strains, locus YEL061C, strain CIN8, active compounds read low 1.02 | S. cerevisiae deletion strains, locus YGR078C, strain PAC10, active compounds read low 0.991 | [2] 0.998 | S. cerevisiae deletion strains, locus YHR087W, strain rtc3, active compounds read low 1.01 | S. cerevisiae deletion strains, locus YJL187C, strain SWE1, active compounds read low 1 | S. cerevisiae deletion strains, locus YJR043C, strain POL32, active compounds read low 1.01 | S. cerevisiae deletion strains, locus YJR075W, strain HOC1, active compounds read low 0.99 | S. cerevisiae deletion strains, locus YLR039C, strain RIC1, active compounds read low 0.959 | S. cerevisiae deletion strains, locus YLR058C, strain SHM2 (second series), active compounds read low 1.01 | S. cerevisiae deletion strains, locus YLR085C, strain ARP6, active compounds read low 0.973 | S. cerevisiae deletion strains, locus YLR262C, strain YPT6, active compounds read low 1 | S. cerevisiae deletion strains, locus YML094W, strain GIM5, active compounds read low 0.991 | S. cerevisiae deletion strains, locus YMR219W, strain ESC1, active compounds read low 1 | S. cerevisiae deletion strains, locus YMR263W, strain SAP30, active compounds read low 0.993 | S. cerevisiae deletion strains, locus YMR307W, strain GAS1, active compounds read low 0.946 | S. cerevisiae deletion strains, locus YNL153C, strain GIM3, active compounds read low 0.997 | S. cerevisiae deletion strains, locus YNL298W, strain CLA4 (second series), active compounds read low 0.987 | S. cerevisiae deletion strains, locus YNL322C, strain KRE1, active compounds read low 1.02 | S. cerevisiae deletion strains, locus YNR030W, strain Alg12, active compounds read low 1.02 | S. cerevisiae deletion strains, locus YOL006C, strain TOP1, active compounds read low 0.999 | S. cerevisiae deletion strains, locus YPL055C, strain LGE1, active compounds read low 1.04 | S. cerevisiae deletion strains, locus YPL241C, strain CIN2, active compounds read low 1.02 | S. cerevisiae deletion strains, locus YPR135W, strain CTF4, active compounds read low 0.934 | S. cerevisiae strains, strain wild type, active compounds read low 1.01
